FLuc counter: inhibits or activates purified firefly luciferase, miR-21 counter-screen. 6.9% of 360,000 active. Potency, µM (titrated, usually from 57.5 µM), inactives show at the top dose activity change, negative = inhibition, usual class: inhibitors. P08659. purified FLuc, Km substrates, luminescence inhibition;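 also: plate controls were vehicle for no effect and reference inhibitor for full effect; nearly all actives have a fitted effect of over 55% in size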
Target sequence (P08659 whole entry, looked up): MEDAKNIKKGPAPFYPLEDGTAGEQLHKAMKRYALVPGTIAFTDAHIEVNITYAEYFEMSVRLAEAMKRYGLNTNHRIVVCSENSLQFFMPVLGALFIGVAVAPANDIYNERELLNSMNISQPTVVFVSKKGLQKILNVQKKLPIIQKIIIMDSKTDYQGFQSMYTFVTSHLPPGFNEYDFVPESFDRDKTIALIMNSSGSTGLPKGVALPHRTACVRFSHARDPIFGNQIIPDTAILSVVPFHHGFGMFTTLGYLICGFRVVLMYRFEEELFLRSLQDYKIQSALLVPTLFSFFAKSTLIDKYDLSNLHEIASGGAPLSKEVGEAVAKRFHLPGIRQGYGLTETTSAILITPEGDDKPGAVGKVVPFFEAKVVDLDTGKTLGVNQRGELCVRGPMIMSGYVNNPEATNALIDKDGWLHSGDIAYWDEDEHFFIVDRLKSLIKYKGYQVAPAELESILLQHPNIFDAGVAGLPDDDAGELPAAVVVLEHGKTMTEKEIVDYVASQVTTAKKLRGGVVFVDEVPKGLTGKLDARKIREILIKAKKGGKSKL
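Purified P. pyralis luciferase (10nM final) with 10uM D-luciferin and 10uM ATP (Km levels) in 50mM Tris acetate pH 7.5, 10mM Mg acetate, 0.01% Tween-20, 0.05% BSA; qHTS 6-point titration, ~60 µM downward; luminescence read.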
SMN2 splice up: enhancers of SMN2 splice variant expression. HEK293 SMN2-luciferase splicing reporter, luminescence, 30-36 h. Potency, µM (highest dose often 46.1 µM), inactives show at the top dose activity change, positive = activation, actives largely listed as activators. 2.8% of 210,000 active; also: % of control where 0% means no effect; nearly all actives have a fitted effect of over 55% in size
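HEK293 cells carry an SMN2 minigene-luciferase reporter in which exon 7 inclusion puts luciferase in frame. Cells were seeded at 2000 cells/well, attached for 10-12 hours, then exposed to compounds for 30-36 hours at 37C before ONE-Glo luminescence.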
NPC1 prom act: NPC1 promoter activation; Huh7 NPC1 promoter luciferase reporter, 24 h; Potency, µM (doses to about 9.22 µM), for inactives: at the top dose activation, usual class: activators; 2.4% of 320,000 active; also: % of control where 0% means no effect; nearly all actives have a fitted effect of over 60% in size
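In 1536-well qHTS, Huh7 cells harboring an NPC1 promoter–luciferase construct received compound for 24 h; activation was quantified by luminescence following luciferase reagent addition.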
Rab9 prom act: activators of Rab9 promoter. Huh7 Rab9 promoter-luciferase reporter, luminescence, 24 h. Potency, µM (highest dose often 9.22 µM), for inactives: top-dose activation, negative = inhibition, actives largely listed as activators. 2.8% of 320,000 active; also: % of control where 0% means no effect; nearly all actives have a fitted effect of over 60% in size
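Huh7 cells stably carrying a Rab9 promoter-luciferase reporter, 1500 cells per well in OP-MEM I with 10% FBS, treated with compound 24 hours at 37C. Luciferase activity read by luminescence after 10 minutes with Amplite reagent.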
KinaseGlo FLuc: counter-screen: inhibitors of Kinase-Glo firefly luciferase | Q27757 | Kinase-Glo luciferase, ATP luminescence, 8 min | Potency, µM (series often up to 38.3 µM), for inactives: at the top dose activity change, negative = inhibition, actives largely listed as inhibitors | 0.28% of 200,000 active | AID 1379; also: % is scaled to controls: 0 for no effect and ±100 for the full control effect; nearly all actives have a fitted effect of over 60% in size
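Recombinant Kinase-Glo luciferase, 10 uM ATP (linear range), luciferin; imidazole pH 7.2 / KCl / MgCl2 / Tween / BSA buffer; 8 min RT; luminescence.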
ELG1 genotoxic: inducers of genotoxicity in HEK293T ELG1-luciferase cells. HEK293T ELG1-luciferase reporter, luminescence, 16 h. 1.3% of 330,000 active. Potency, µM (titrated, usually from 46 µM), without a hit: at the highest dose activity change, positive = activation, usual class: activators. AID 504466; also: % of control where 0% means no effect; nearly all actives have a fitted effect of over 60% in size
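DMSO vehicle served as control against compound-treated ELG1-luciferase HEK293T cells; exposure lasted 16 hr at 37 °C and 5% CO2, followed by ONE-Glo luminescence detection after 30 min.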
The depositor's hits bear a star; ? = inconclusive; . = not tested or not shown; [ ] = dose if it differs, or a comment. Compounds with a hit are over-represented: about 7.4% of the library has one in this group of screens. Calls follow the shape of the dose curve; as a rule, active = well fitted curve in the direction sought with a large enough effect; inconclusive = small, poorly fitted or top-dose-only effect, or another doubt; inactive = no such curve, though single readings can be large; an effect the other way counts as inactive or inconclusive. Potency is read from the fitted curve at half-maximal effect.

SMILES | FLuc counter | SMN2 splice up | NPC1 prom act | Rab9 prom act | KinaseGlo FLuc | ELG1 genotoxic
Cc1ccc(O)c(NC(=O)c2cc(-c3cccs3)on2)c1 | 2.13µM* | . | 18.2% | -0.9% | . | 18.3µM*
CCOC(=O)c1ccccc1NC(=O)N(Cc1ccco1)C1CCN(C(C)=O)CC1 | 1.9% | . | . | . | . | .
Cc1cccc(NC(=O)Nc2ccc(Cl)cc2)n1 | ? | . | 24.7% | ? | . | 16.1%
COc1ccc(C(=O)Nc2ccc(NC(=O)c3ccccc3)cc2)cc1S(=O)(=O)N1CCOCC1 | -0.2% | . | -1.7% | 2.0% | . | 2.6%
CCOC(=O)c1cnc2cc(C)nn2c1C | -2.7% | -25.7% | -2.7% | 2.3% | 19.2% | 0.8%
COCCNc1nc(C)nc2c1nc(-c1ccccc1)n2CCCN1CCCCC1C (configuration not stated) | . | -5.2% | . | . | -0.6% | .
CCN1C(=O)/C(=C2/C=Cc3ccccc3N2C)OC1=S | ? | ? | 2.51µM* | 3.55µM* | -3.9% | ?
c1ccn2c(SCc3cn4ccsc4n3)nnc2c1 | 16.9µM* | 14.1µM* | ? | 2.51µM* | -7.0% | ?
O=c1c(C=NCCCn2ccnc2)c(-c2ccccc2)[nH]n1-c1nc2ccccc2s1 | 16.9µM* | . | -4.1% | 2.1% | -2.2% | ?
Cc1[nH]c2ccccc2c1/C=C/c1nc2ccccc2c(=O)[nH]1 | 2.39µM* | . | 3.16µM* | 1.41µM* | . | 7.3µM*
O=C1Nc2ccccc2SC1c1ccccc1 (configuration not stated) | -1.2% | . | 1.2% | -2.2% | . | 0.1%
COc1ccc(-c2cccc(C(=O)Nc3ccc(C)cc3)c2)cc1 | -17.8% | -0.5% | -3.8% | 3.2% | -0.6% | 0.5%
Cc1ccc(S(=O)(=O)CC(=O)c2ccc3c(c2)OCCO3)cc1 | 13.5µM* | . | ? | ? | . | 0.4%
Cn1c(N)c(C(=O)CSc2ccc3c(c2)OCCO3)c(=O)n(C)c1=O | ? | -20.3% | -0.8% | 6.4% | -6.7% | -7.3%
NC(=O)c1ccccc1-c1nc(-c2ccccc2)no1 | 23.9µM* | 20.6% | ? | ? | 8.2% | ?
COc1ccc(C(=O)Cc2ccc3c(c2)OCO3)c(O)c1 | 2.69µM* | 5.62µM* | 2.82µM* | 3.98µM* | -5.3% | ?
CC(C)C(=O)Nc1cccc(C(=O)OCC(=O)c2ccc(Cl)cc2Cl)c1 | 1.2µM* | -6.9% | 0.9% | 1.8% | 15.8% | -0.4%
COc1cc(/C=C/c2nc3cc(Cl)ccc3c(=O)n2-c2ccc(C)cc2C)cc(OC)c1OC | -2.8% | . | . | . | . | .
O=C(NC1CCCCC1)c1ccc(-c2cccc([N+](=O)[O-])c2)o1 | 2.69µM* | . | 0.316µM* | 0.398µM* | . | 2.06µM*
Cc1cccnc1NC(=O)Nc1ccccc1 | 10.7µM* | . | ? | 3.98µM* | . | ?
CC(=O)Nc1ccc(NC(=O)c2ccc(CSc3ccccc3)o2)cc1 | -5.4% | -48.2% | -2.1% | -3.5% | 0.7% | -4.9%
CCN(CC)S(=O)(=O)c1cccc(-c2n[nH]c(=S)n2Cc2ccccc2)c1 | ? | -8.6% | -5.5% | -2.7% | 0.9% | -6.7%
CCOc1ccc(NC(=O)Nc2cccs2)cc1 | 1.51µM* | 11.2µM* | 0.891µM* | 1.41µM* | -22.1% | 4.61µM*
CC(=O)Oc1ccc(Oc2ccc(-c3noc(C)n3)cc2)cc1 | ? | ? | 11.3% | ? | 0.5% | 23.1µM*
CCc1sc(C(=O)Nc2cccnc2)cc1Br | 10.7µM* | . | ? | ? | . | ?
SMILES | FLuc counter | SMN2 splice up | NPC1 prom act | Rab9 prom act | KinaseGlo FLuc | ELG1 genotoxic
Cc1cccc(NC(=O)c2sc3cccc(Cl)c3c2Cl)c1 | ? | 7.7% | . | . | . | .
O=S(=O)(Nc1ccc(-c2cn3ccccc3n2)cc1)c1ccccc1 | 13.5µM* | . | 24.6% | 22.8% | . | ?
C=CCNc1nc2c(c(=O)n(C)c(=O)n2C)n1Cc1ccc(F)cc1 | 0.3% | -86.3% | -10.9% | -28.0% | -0.8% | 20.6µM*
Cc1ccc(-n2nc(CO)c(C(=O)NCc3cccnc3)n2)cc1C | ? | -36.1% | . | . | . | .
CCOc1ccccc1N(CC(=O)NCCSc1ccccc1)S(=O)(=O)c1ccccc1 | -6.6% | 6.2% | . | . | . | .
CCN1CCCC1CNC(=O)c1ccc(-n2c(=O)c(=O)[nH]c3ccccc32)cc1 (configuration not stated) | . | . | . | . | -1.0% | .
Cc1cc(S(=O)(=O)Nc2ccc3c(c2)n(C)c(=O)n3C)ccc1F | 2.5% | -34.8% | -4.8% | -4.8% | 2.9% | ?
CCOC(=O)c1cc(OC(=O)c2cc(OC)cc(OC)c2)n(-c2ccccc2)n1 | -12.9% | -7.1% | . | . | . | .
Cc1cccc(/C(N)=N/OC(=O)CCc2ccccc2)c1 | 21.3µM* | . | 18.6% | ? | . | 12.9%
O=C(NCc1cccs1)c1cc(C2CC2)on1 | ? | 23.6% | 23.0% | ? | -2.2% | 23.1µM*
CCC(=O)N1CCc2cc(S(=O)(=O)NC(C(=O)NCCc3ccc(OC)c(OC)c3)C(C)C)ccc21 (configuration not stated) | -10.4% | 6.3% | . | . | . | .
COc1cc(-c2cc(C(=O)Nc3ccc(O)cc3)c3ccccc3n2)cc(OC)c1OC | ? | . | 3.3% | -8.4% | . | -10.3%
O=C(Nc1ccc(-c2cn3ccccc3n2)cc1)c1ccco1 | 2.39µM* | 11.2µM* | 2.82µM* | 3.16µM* | 10µM* | ?
O=C(c1csc(Nc2ccccc2Cl)n1)N1CCCC1 | ? | 12.6µM* | ? | ? | 2.0% | 20.2%
CN(C)c1ccc(/C=N/NC(=O)c2cc(-c3ccc4c(c3)OCO4)n[nH]2)cc1 | 12µM* | . | ? | -6.2% | . | 4.3%
NC(CO)(CO)CO | . | . | . | . | 2.0%[39.9 µM] | .
O=C(COC(=O)/C=C/c1ccc2c(c1)OCO2)NCc1ccccc1 | 5.7% | . | -0.3% | -6.8% | . | 0.3%
CC(C)(C)c1ccc(Oc2coc3cc(OCC(=O)O)ccc3c2=O)cc1 | 2.13µM* | . | 0.6% | -11.5% | . | 1.5%
C(=N\Nc1nc(N2CCOCC2)nc(N2CCOCC2)n1)/c1ccco1 | 3.7% | -12.4% | -6.0% | -0.2% | -0.7% | -3.4%
O=C(NCCc1ccccn1)c1cc2ccccc2o1 | ? | . | 3.55µM* | ? | . | ?
O=C(Nc1ccc2c(c1)CCC2)c1cnc(Cl)c(Cl)c1 | 3.01µM* | ? | 2.7% | 29.7% | -2.7% | ?
C=CCNc1oc(-c2ccc(OC)cc2)nc1C#N | 8.49µM* | ? | ? | 2.82µM* | 6.6% | 14.6µM*

Screening results deposited in PubChem BioAssay by National Center for Advancing Translational Sciences (NCATS).
